From PubChem BioAssay AID2284345 (EPA ToxCast)
Results filed as inconclusive are left out. The source made the active and inactive calls. Rule for the calls: active = hit-call score of the fitted dose curve at least 0.9, where 1 is the maximum; inconclusive = response in the unintended direction; inactive = score below 0.9.

What follows are compounds tested on zebrafish Glucocorticoid Receptor (GR), gene 553740 (assay: ATG_zfGR_EcoTox2: Attagene TRANS-FACTORIAL EcoTox-2 HepG2 Assay for zebrafish Glucocorticoid Receptor (GR)).
Description: ATG_EcoTox2 is a cell-based, multiplexed assay created by modifying the existing Attagene TRANS-FACTORIAL system to include a panel of nuclear receptors from some or all the following species: human (Homo sapiens), african clawed frog (Xenopus laevis), rainbow trout (Oncorhynchus mykiss), japanese medaka (Oryzias latipes), and zebrafish (Danio rerio). The ECOTOX2-FACTORIAL format uses HepG2, a human liver cell line, with measurements taken at 24 hours after chemical dosing in a 24-well plate. ATG_zfGR_EcoTox2 is one of 29 assay components calculated in the ATG_EcoTox2 assay. It is designed to make measurements of mRNA induction, a form of inducible reporter, as detected with fluorescence intensity signals by Reverse transcription polymerase chain reaction (RT-PCR) and Capillary electrophoresis technology.The assay endpoint ATG_zfGR_EcoTox2 was analyzed in the positive analysis fitting direction relative to DMSO as the negative control and baseline of activity. Using a type of inducible reporter, measures of mRNA for gain-of-signal activity can be used to understand the reporter gene at the transcription factor-level as they relate to the gene for glucocorticoid receptor. Furthermore, this assay endpoint can be referred to as a primary readout, because this assay has produced multiple assay endpoints where this one serves a reporter gene function. To generalize the intended target to other relatable targets, this assay endpoint is annotated to the nuclear receptor intended target family, where the subfamily is steroidal.
Human liver HepG2 cells are transiently transfected with multiple reporter transcription units (MRTUs) in 6-well plates using FuGene 6 reagent (Roche; 3 ml FuGene/1 mg DNA). The MRTU constructs are regulated by a cis-regulating element (promoter). Each RTU expresses a GAL4-UAS that regulates the transcription of a nearby target reporter gene sequence. A major difference between the CIS and TRANS system is that in CIS activities of endogenous TFs are measured, whereas the TRANS assay evaluates changes in activities of exogenous, chimeric NR-Gal4 proteins. […] At the end of 24 hour incubation, total RNA was isolated using TriZol reagent (Invitrogen). The isolated RNA is then reverse-transcribed using oligo(dT) primer and Mo-MLV reverse transcriptase (Invitrogen) with DNAse I (Ambion) treatment for 30 min. The one-tenth of the produced cDNA was amplified by PCR using Taq DNA polymerase (Invitrogen) and two reporter sequence-specific primers. The PCR products were fluorescently labeled by primer extension with 6-arboxyfluorescein (6-FAM) 5'-labeled reporter sequence-specific primer (2 min at 95 C, 20 s at 68 C and 10 min at 72 C) and these products were digested with 5U of HpaI (New England Biolabs) for 2h at 37 C. The fragments were purified using Qiaquick PCR columns (Qiagen), analyzed on an ABI 3130xL genetic analyzer (Applied Biosystems) with peak positions identified by using a set of X-rhodamine (ROX)-labeled MapMarker1000 molecular weight standards (BioVentures). The raw capillary electrophoresis data was processed using Attagraph software (Attagene).
In the case of Cc1c(C)c2c(c(C)c1O)CCC(C)(COc1ccc(CC3SC(=O)NC3=O)cc1)O2 (configuration not stated), the outcome is reported as “inactive”.
With CN(CCOc1ccc(CC2SC(=O)NC2=O)cc1)c1ccccn1 (configuration not stated) the outcome was “inactive”.
In the case of CC(C)OC(=O)C(C)(C)Oc1ccc(C(=O)c2ccc(Cl)cc2)cc1, the outcome is reported as “inactive”.
With C[C@]12C=CC(=O)C=C1CC[C@@H]1[C@@H]2C(=O)C[C@@]2(C)[C@H]1CC[C@]2(O)C(=O)CO the outcome was “inactive”.
In the case of C[C@@H]1C[C@H]2[C@@H]3CCC4=CC(=O)C=C[C@]4(C)[C@@]3(F)[C@@H](O)C[C@]2(C)[C@@]1(O)C(=O)COP(=O)(O)O, the AC50 is reported as 4.57 nM (active).
With Cc1ccc(C)c(OCCCC(C)(C)C(=O)O)c1 the outcome was “inactive”.
For CC(C)(Oc1ccc(Cl)cc1)C(=O)O, the outcome was “inactive”.
